The target of the assay is RUNX1 (UniProt Q01196). Kind of assay: RUNX1 binding intensity (PBM fluorescence), RUNX1 alone (arbitrary fluorescence units); higher = stronger binding. The conditions noted are these: RUNX1 concentration 2 nM; ETS1 concentration 0 nM. The method, then:
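Cooperative gcPBM on 36-bp genomic probes with neighbouring ETS1 and RUNX1 sites. Recombinant human RUNX1 (2 nM) was incubated alone or with ETS1 (25 nM) and detected with anti-RUNX1 antibody plus Alexa488 secondary. Values are medians over 4 replicate spots; the RUNX1+ETS1 data were normalised to the RUNX1-only data. The probes sit in constant array flanks that are not printed.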
Chain of RUNX1 (Q01196 whole entry): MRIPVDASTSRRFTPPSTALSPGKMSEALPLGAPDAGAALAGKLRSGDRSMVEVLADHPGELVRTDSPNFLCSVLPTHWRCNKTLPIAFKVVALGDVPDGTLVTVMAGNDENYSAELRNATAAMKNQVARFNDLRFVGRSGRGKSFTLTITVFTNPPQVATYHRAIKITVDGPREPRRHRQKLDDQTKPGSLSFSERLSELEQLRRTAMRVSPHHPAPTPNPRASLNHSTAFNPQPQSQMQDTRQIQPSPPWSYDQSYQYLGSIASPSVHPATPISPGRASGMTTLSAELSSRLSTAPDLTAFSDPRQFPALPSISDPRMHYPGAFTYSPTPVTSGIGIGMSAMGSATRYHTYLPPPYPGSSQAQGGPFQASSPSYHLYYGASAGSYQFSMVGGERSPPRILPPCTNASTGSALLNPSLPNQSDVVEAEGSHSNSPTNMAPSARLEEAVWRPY
As for AAAACAAGGACTTCCGCCTCCCTGCGGTCCCTCCCC, the RUNX1 binding intensity amounted to 894.

In turn, GAGGAACCCAAAGTAGGATGTGGTTTTGCAATTGGA yielded an RUNX1 binding intensity of 1020.

The sequence GGGCTCCCAGAAGGATGTGGTTTCTGAGTACGTTGG gave an RUNX1 binding intensity of 906.

ATGGTCCAGGAAGATAAGGGCTGAAAACCACCCACT showed an RUNX1 binding intensity of 857.

CGACTTCCGTCCCTGGGTGGGATCGAACCACCAACC gave an RUNX1 binding intensity of 1100.

Turning to CACCTGCAGTGAAGAGGATGTGGGCAAAGATTATGC, the RUNX1 binding intensity turned out to be 746.

In the case of CCCGGAGGACGTCCGGCCTCTGTGAGCCGCAACCTT, the RUNX1 binding intensity is 838.

TCAGAACCAGGAAACTGAAGGCGGTTACTCCACATA registered an RUNX1 binding intensity of 742.

With TGCCTTCTACTCCGGAACTCAGACCGCTGCCTTCTA, the RUNX1 binding intensity was determined as 1090.

In the case of TGGAAGGCCGGAAAAGGTTTACCACCACACTCCGGT, the RUNX1 binding intensity came out at 791.

As for AAAGTTGTATAGTGAGGATGTGGTCAAGAACTCACC, the RUNX1 binding intensity was 1010.

Take TGTCAGCTGCGTTTCCGCGGTCGCGGGTGAGTGTGC: the RUNX1 binding intensity was found to be 752.

In turn, CATAGACCGGATGCCTCGTCAACCACAGAAACCAAT displayed an RUNX1 binding intensity of 1000.

GCCCGGAAGCGCGACGCTGGAGCTGCGGGGTTACCA gave an RUNX1 binding intensity of 662.

Consider TGAAGTTGGTGTTTTCCGGGGGCGGTTTTTCCATTG, for which the RUNX1 binding intensity stood at 897.

GTTGGGCTTTGAGGATGTGGGTTCTAGAAGTTTACA yielded an RUNX1 binding intensity of 890.

The sequence TGAGCACAGTATTTCCTGTGGTTTCTATTGCATTTC gave an RUNX1 binding intensity of 1090.

GACACAAGACAGTTTCCGTCAGTGGTTAAGCCCTAA: the RUNX1 binding intensity came out at 845.

For TTTGCTGCAGAAGGATGTGGTTTATTCAGGTTTGAC, the RUNX1 binding intensity was determined as 932.

TGTGTAACTTCCTGGCTTTGGTGGTTTCCCCCTCCT: the RUNX1 binding intensity came out at 757.

The sequence CAACCTGCTATAAGGAAGTTAAACCGCAGCTCACCG registered an RUNX1 binding intensity of 3670.

The sequence CGACCGGAACCACTCTGAGGCGCTGCCGCAGACACC displayed an RUNX1 binding intensity of 919.

Sequence TACAGGAACTTCCTGCGCGGCTGCTGTGGTTGCGAG gave an RUNX1 binding intensity of 684.

TCCCCTTTCCGGGAAGGGTTGGGGATCTGACCACGT gave an RUNX1 binding intensity of 728.

Sequence AGTGGCTACCACTTCCTTCTCTTACCACAGTTCCTT registered an RUNX1 binding intensity of 1550.

Consider GAGTGCCGTTTCCCCCGCTCACCGCGGGCTAGGGAG, for which the RUNX1 binding intensity came to 942.

CCTTCCTTCCGGGGTCGGCCCCGCCCGCAAGCGCCG displayed an RUNX1 binding intensity of 1180.

In turn, AAATGTGGCCGGATGCTCTGTGGGCGGGCGGCAGCT yielded an RUNX1 binding intensity of 700.

CAGGTGTTCAGGAAACAAAACCACAGACTTTTTCAC had an RUNX1 binding intensity of 4690.

In turn, CCCGGCCCAGGAAACTTCAGACTTCACCGCAGCTTC returned an RUNX1 binding intensity of 1060.

Sequence GATCTTCCTGCAACCCCCCGAGACAACCACCGAACA showed an RUNX1 binding intensity of 1090.

The sequence ACTTACTTCCCGACGTCACAGCCACCGAAACCACAG displayed an RUNX1 binding intensity of 1410.

In turn, GTTGTCTTCTTCCTGAGTAAACCGCAGTGCAGAGAA displayed an RUNX1 binding intensity of 5250.

In turn, TACCTAGACCCTTTCCGCCCTTACCGCGGCCAGACA showed an RUNX1 binding intensity of 1210.

Consider TGCGCCGGAAGTGCATGAGCTGCCGATGTGGTGCTT, for which the RUNX1 binding intensity was found to be 715.

AACCTCCGACTTCCGGCCGCGCAGCGGTGGGCTGAG returned an RUNX1 binding intensity of 678.

The sequence GCAGCATTTCCTGACTTCTTCGCCCCTGTGGTTGCA displayed an RUNX1 binding intensity of 850.

Consider CCTGCAGCAACAGGATGTGGTTTGAAAGGATGAAAG, for which the RUNX1 binding intensity was found to be 778.

As for CACCTGCGGAAGTCACAGGGAAGCCACAGAGAGATG, the RUNX1 binding intensity amounted to 766.

CGGGACTTCCTGTCTTCCCTGTTGCGGAGCTCTGAA had an RUNX1 binding intensity of 780.

The values above are taken from the supplement of paper PMC10681739.
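Also: Full-length recombinant human RUNX1 bound to double-stranded 36-bp genomic probes on a high-density microarray, scored as Alexa488 fluorescence per spot via anti-RUNX1 antibody, median of four replicate spots.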
